FGF22 binding-1 – binders of human FGF22 protein, primary screen, FGF22 synaptogenesis inhibitor project, biophysical, thermal shift, single point | Fibroblast growth factor 22 (Homo sapiens), Q9HCT0 | recombinant FGF22 thermal shift, SYPRO orange fluorescence; percent of sucrose octasulfate shift, DMSO zero | activity (Tm shift, normalised), % at 9.99 µM | 340,000 compounds, 1.5% hits;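 active = mean Tm shift, scaled 0 neutral to 100 positive control, at about 1.3% or above, every replicate too, limit read from the data; inconclusive = no clear call, values can overlap the other calls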
Target sequence (Q9HCT0 whole entry, looked up): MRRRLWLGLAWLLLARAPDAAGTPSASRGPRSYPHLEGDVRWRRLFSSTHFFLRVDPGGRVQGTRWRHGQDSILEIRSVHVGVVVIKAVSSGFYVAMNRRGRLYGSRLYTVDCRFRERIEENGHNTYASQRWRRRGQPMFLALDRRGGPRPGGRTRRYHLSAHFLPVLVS
AF4-AF9 inh – inhibitors of AF4 peptide binding to AF9, primary screen, biochemical, AlphaScreen, biotin-AF4 peptide, FLAG-AF9, single point; Protein AF-9 (Homo sapiens), P42568; inhibition, % at 10 µM; 350,000 compounds, 0.47% hits; AID 651704, 2012;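 active = every replicate reaching a set inhibition limit, whatever the replicate mean, cut at about 25% in these data; inconclusive = mean inhibition reaches that limit but some replicates miss it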;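 also: 0% = plate neutral control median and 100% = total signal loss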
ERAP1 HTS inh – human ERAP1 aminopeptidase inhibitors, primary screen, biochemical, single point, plate reader; recombinant ERAP1, Leu-AMC fluorescence, 60 min; Endoplasmic reticulum aminopeptidase 1 (Homo sapiens), Q9NZ08; AID 652197, 2013; inhibition, % at 10.7 µM; 340,000 compounds, 0.15% hits;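 active = mean replicate inhibition of at least 30%, or all replicates individually reaching that 30% level; inactive = mean below 30% and not every replicate reaching it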;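 also: 0% = neutral control wells and 100% = L-leucinethiol positive control wells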
RAD52 inh – RAD52 DNA annealing inhibitors, primary screen, biochemical, FRET, single point, set 2 | DNA repair protein RAD52 homolog (Homo sapiens), P43351 | recombinant RAD52 DNA annealing, FRET fluorescence | inhibition, % at 18.7 µM | 360,000 compounds, 0.46% hits | AID 651710, 2012;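 active = every replicate showing at least 50% inhibition; inconclusive = mean inhibition at least 50% but not in every replicate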
Target sequence (P43351 whole entry, looked up): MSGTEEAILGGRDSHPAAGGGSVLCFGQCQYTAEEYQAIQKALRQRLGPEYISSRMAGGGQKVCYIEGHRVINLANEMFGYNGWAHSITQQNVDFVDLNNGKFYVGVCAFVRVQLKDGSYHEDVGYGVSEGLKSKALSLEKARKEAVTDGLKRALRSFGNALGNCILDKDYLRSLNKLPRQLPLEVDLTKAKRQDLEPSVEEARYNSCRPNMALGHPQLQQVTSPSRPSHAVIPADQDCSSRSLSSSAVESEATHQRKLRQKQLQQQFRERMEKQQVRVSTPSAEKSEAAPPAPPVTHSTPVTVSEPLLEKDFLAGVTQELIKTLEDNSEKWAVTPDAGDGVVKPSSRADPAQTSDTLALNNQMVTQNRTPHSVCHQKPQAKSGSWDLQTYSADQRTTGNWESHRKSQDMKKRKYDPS
DENV2 CPE rescue – inhibitors of DENV2 cytopathic effect, primary screen, cell-based, plate reader, single concentration. DENV2-infected cells, cytopathic effect rescue. CPE inhibition, % at 9.99 µM. 350,000 compounds, 1.7% hits. AID 651640, 2012; in the data active = CPE inhibition above about 20%, passing the limit was not always enough; inconclusive = no clear call, values can overlap the other calls; tested in BHK-21 cells;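 also: 0% = median of neutral control wells and 100% = median of positive control wells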
FGF22 binding-2 – binders of human FGF22 protein, dose response, FGF22 synaptogenesis inhibitor project, biophysical, thermal shift, cherry-pick retest; AID 720646, 2013; 1,000 compounds, 2% hits; shares compounds with FGF22 binding-1; recombinant FGF22 thermal shift, SYPRO orange fluorescence; thermal shift activity, °C (ΔTm) at 38 µM;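 active = fitted rise in melting shift crosses a set limit at or below the top valid dose tested; inconclusive = flat fit at mid-level activity, or a poor quality fit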
SYPRO no-protein – compound-only thermal shift signal without protein, dose response, artefact control for FGF22 binder project, biochemical, cherry-picked samples, RT-PCR instrument; shares compounds with FGF22 binding-1; compound-only SYPRO orange thermal shift counter-screen, no protein; AC50, µM (top dose mostly 38 µM); 1,000 compounds, 2% hits; AID 743019, 2013;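 active = rising signal whose fitted curve reaches the 0.54 level within the top valid dose, showing a melting point, actives reach about 13 µM in these data; inactive = the rest, including activity in the opposite direction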; also: value is where the raw curve crosses a fixed level and not half-maximal
* marks the source's active call; other numbers are inactive results; i = inactive; ? = inconclusive; . = no result given; ! = a repeat was not active; [ ] = remark or other dose. Hits are enriched below; roughly 4% of the tested compounds scored in any of these assays.

SMILES | FGF22 binding-1 | AF4-AF9 inh | ERAP1 HTS inh | RAD52 inh | DENV2 CPE rescue | FGF22 binding-2 | SYPRO no-protein
NC(=O)c1ccsc1NC(=O)COC(=O)CCCOc1ccccc1 | 1.9* | -2 | 0 | -12 | 1 | 0.12 | i
C[C@H](CO)N1C[C@H](C)[C@@H](CN(C)C(=O)OCc2ccccc2)OCc2cn(nn2)CCCC1=O | 17*! | -2 | -3 | -13 | 4 | 0.091 | i
N/C(=N\OC(=O)c1cccc2ccccc12)c1ccccn1 | 0 | -3 | 1 | -11 | -2 | . | .
COc1ccc(-c2nc3ccc([N+](=O)[O-])cc3[nH]2)cc1 | 2.6* | 4 | 0 | -10 | -7 | 0.11 | i
O=C(Nc1ccsc1C(=O)O)c1cccc(C(F)(F)F)c1 | 1.5* | 0 | -5 | -18 | 19 | 0.19 | i
C[C@H]1CN([C@@H](C)CO)C(=O)c2cc(NS(=O)(=O)c3ccccc3)ccc2O[C@@H]1CN(C)C | 1.4* | 0 | 0 | -5 | 0 | 0.038 | i
CN(C)CC(=O)N[C@H]1CC[C@H](CC(=O)O)O[C@@H]1CO | . | 0 | 1 | 25 | 2 | . | .
Cc1nc2ccccc2c2oc(C(=O)NCc3ccc4c(c3)OCO4)cc12 | 11* | -10 | -3 | -18 | 7 | -4.6[19.5 µM] | 6.3µM*
Cc1noc(C)c1NC(=O)Nc1ccc2c(c1)CC(=O)N([C@@H](C)CO)C[C@H](C)[C@@H](CN(C)Cc1ccc3c(c1)OCO3)O2 | 1.5* | 0 | -1 | 8 | -3 | 0.13 | i
O=C1C=CCCN1S(=O)(=O)/C=C/c1ccccc1 | 17* | -11 | 0 | 14 | 0 | 0.039 | i
COc1cc(/C=C2\SC(=S)N(NC(=O)c3ccc(O)cc3)C2=O)ccc1O | 0 | 8 | 2 | i | 2 | . | .
O=C(COc1ccc2ccc(=O)oc2c1)NC1CCS(=O)(=O)C1 (stereo not drawn) | 0 | 1 | 1 | -17 | 0 | . | .
C[C@@H]1CN([C@@H](C)CO)C(=O)Cc2cc(NC(=O)Nc3cccc4ccccc34)ccc2O[C@@H]1CN(C)C(=O)NC1CCCCC1 | 0 | -25 | 0 | 0 | 13 | . | .
CC(C)NC(=O)N1C[C@H]2[C@@H](c3ccccc31)[C@H](CO)N2C(=O)c1cccnc1 | 1.3* | -12 | . | -10 | 4 | -0.023 | i
O=C(NCC[C@H]1CC[C@@H](NS(=O)(=O)c2cccc(F)c2)[C@H](CO)O1)C1CC1 | 0 | 2 | 4 | 9 | -5 | . | .
O=C(C[C@H]1CC[C@H]2[C@@H](COC[C@H](O)CN2Cc2ccccc2)O1)NCCc1ccccc1 | 1.6* | 1 | -2 | 5 | 13 | 0.14 | i
CN=c1scc(-c2ccccc2F)n1/N=C/c1ccc(O)c(O)c1O | 0 | ? | 1 | -10 | 2 | . | .
COc1ccc(C#Cc2ccc([C@@H]3[C@@H](CO)N4C(=O)CN(C(=O)c5ccccc5)C[C@@H]34)cc2)cc1 | . | -13 | -2 | -1 | 2 | . | .
CCc1ccc2nc(N)sc2c1 | 2.4* | 0 | 3 | -11 | -8 | -0.067 | i
CO[C@H]1CN(C)C(=O)c2ccc(NC(C)=O)cc2OC[C@H](C)N(CC2CCCCC2)C[C@@H]1C | 1 | -1 | 2 | -5 | -1 | . | .
C[C@@H](NC(=O)[C@@H]1[C@@H](CO)[C@@H]2Cn3c(ccc(-c4ccccc4F)c3=O)[C@H]1N2C)c1ccccc1 | 0 | 0 | -2 | 9 | -3 | . | .
CCOc1ccc(CNc2ccc3c(c2)ncn3C(C)(C)C)cc1 | -1 | 13 | 1 | -4 | 2 | . | .
COCC(=O)Nc1ccc2c(c1)C(=O)N(C)C[C@H](OC)[C@@H](C)CN(C(=O)c1ccccn1)[C@@H](C)CO2 | 0 | -1 | 4 | -14 | 16 | . | .
CN1CCN(C(=O)C[C@@H]2CC[C@H]3[C@@H](COC[C@H](O)CN3CC3CCCCC3)O2)CC1 | 24* | 3 | 1 | 39 | -13 | 0.1 | i
Cc1nn(C)cc1NC(=O)C[C@H]1CC[C@@H]2[C@@H](COc3ccc(NC(=O)NC(C)C)cc3C(=O)N2C)O1 | 1.6* | 0 | 1 | 7 | 6 | 0.039 | i
SMILES | FGF22 binding-1 | AF4-AF9 inh | ERAP1 HTS inh | RAD52 inh | DENV2 CPE rescue | FGF22 binding-2 | SYPRO no-protein
C[C@@H]1CN([C@@H](C)CO)C(=O)c2cc(NS(=O)(=O)c3ccc(F)cc3)ccc2O[C@@H]1CN(C)S(=O)(=O)c1cn(C)cn1 | 1 | -3 | -1 | 8 | 7 | . | .
C[C@@H]1CN([C@H](C)CO)C(=O)c2cccc(NC(=O)C3CCCCC3)c2O[C@@H]1CN(C)S(=O)(=O)c1cccs1 | 0 | -3 | 2 | 8 | 1 | . | .
NC(=O)c1cccnc1Nc1ccccc1F | 1.4* | -12 | -4 | 11 | -5 | 0.11 | i
O=C(NC1CCCCC1)N[C@H]1CC[C@H](CC(=O)N2CCOCC2)O[C@H]1CO | 0 | -1 | -7 | -6 | -4 | . | .
COc1ccc(CN(C)C[C@H]2OCCCC[C@@H](C)Oc3ccc(NS(=O)(=O)c4ccc(C)cc4)cc3C(=O)N([C@@H](C)CO)C[C@@H]2C)cc1 | . | -4 | -3 | -5 | 6 | . | .
CCN1[C@H](C(=O)NCCCN(C)C)[C@@H](CO)[C@@H]2Cn3c(ccc(C4=CCCC4)c3=O)[C@@H]21 | . | 3 | -3 | -12 | -5 | . | .
CCC(=O)N1CC2(C1)CN(C(=O)CC)[C@H](CO)c1[nH]c3cc(OC)ccc3c12 | 0 | -1 | -3 | -1 | ? | . | .
O=C(CCN1CCCCC1)N[C@@H]1CC[C@H](CCNS(=O)(=O)c2ccc(F)cc2)O[C@H]1CO | 1.7* | 3 | 2 | 9 | -1 | -0.19 | i
CCOc1ccc(NC(=O)c2ccc(NC(=S)NC3CCCCC3)cc2)cc1 | 0 | 2 | -1 | -6 | -2 | . | .
O=C1NC[C@H](c2ccccc2)OC(=O)[C@@H](Cc2ccc(F)cc2)CC/C=C/C[C@H]1CC(=O)N(CCO)Cc1ccccc1 | 0 | 1 | 4 | -8 | 2 | . | .
COCC(=O)N(C)C[C@@H]1Oc2ncc(-c3ccc(C#N)cc3)cc2C(=O)N([C@H](C)CO)C[C@@H]1C | 0 | -3 | 1 | 9 | 0 | . | .
CC(=O)c1cccc(NC(=O)C2CCCN2S(=O)(=O)c2cccs2)c1 (stereo not drawn) | 17* | -4 | 10 | -15 | -13 | -0.082 | i

From PubChem BioAssay
